Hits are enriched below; roughly 8% of the tested compounds scored in any of these assays.
Marburg entry inh: blocks Marburg virus binding to or entry into cells | Marburg virus pseudotyped entry inhibition, cell reporter | Potency, µM (doses to about 37.8 µM), without a hit: at the highest dose activity change, negative = inhibition, most hits filed as inhibitors | 300,000 compounds, 1.8% hits | AID 540276; calls by dose curve; tested in HEK293 cells; also: potency is read from the fitted curve at half-maximal effect; % is scaled to controls: 0 for no effect and ±100 for the full control effect
FMDV inh: blocks foot and mouth disease virus; FMDV antiviral cell-based qHTS; Potency, µM (titrated, usually from 57.9 µM), without a hit: top-dose activity change, negative = inhibition, usual class: inhibitors; 410,000 compounds, 1.2% hits; AID 1159524; calls by dose curve; tested in HEK293T cells; also: read-out not given here; potency is read from the fitted curve at half-maximal effect; % is scaled to controls: 0 for no effect and ±100 for the full control effect; nearly all actives have a fitted effect of over 45% in size
LASV entry inh: Lassa virus entry inhibition; Lassa virus pseudotype entry inhibition, cell reporter; 300,000 compounds, 1.2% hits; AID 540256; Potency, µM (doses to about 37.9 µM), inactives show top-dose activity change, negative = inhibition, hits mostly inhibitors; calls by dose curve; tested in HEK293 cells; also: potency is read from the fitted curve at half-maximal effect; % is scaled to controls: 0 for no effect and ±100 for the full control effect; nearly all actives have a fitted effect of over 50% in size
SARS PLpro yeast: inhibitors of SARS-CoV papain-like protease in yeast. S. cerevisiae expressing SARS-CoV PLpro, growth rescue. Potency, µM (top dose mostly 32.9 µM), without a hit: at the highest dose activity, positive = growth rescue, hits mostly activators. 330,000 compounds, 0.19% hits. AID 485353; calls by dose curve; also: potency is read from the fitted curve at half-maximal effect; 0% is about no effect; nearly all actives have a fitted effect of over 55% in size
HCV inh: blocks hepatitis C virus | Huh7.5.1 HCVcc-Cre infection, luciferase reporter, 44 h | Potency, µM (top dose mostly 41.8 µM), inactives show top-dose activity change, negative = inhibition, actives largely listed as inhibitors | 340,000 compounds, 3.4% hits | AID 651820; active = well fitted inhibition curve with a large enough effect; inconclusive = small, poorly fitted or top-dose-only effect, or another doubt; inactive = no such curve, though single readings can be large or run the other way; also: potency is read from the fitted curve at half-maximal effect; % is scaled to controls: 0 for no effect and ±100 for the full control effect
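Whole-lifecycle infectious HCVcc-Cre system; cells 1,000/well, compound then virus (~0.5 moi) added 4 h after plating, 44 h culture. Luciferase read 15 sec following 15 min substrate incubation, room temp.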
HCMV inh: inhibitors of human cytomegalovirus; HFF cells, HCMV-luciferase reporter, 72 h; hits give low values; activity change, negative = inhibition, % at 57.5 µM; 410,000 compounds, 4.5% hits; in the data active = activity change below about -60%; inconclusive = no clear call, values can overlap the other calls; inactive = above about -39%; also: % is scaled to controls: 0 for no effect and ±100 for the full control effect
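Cell-based, HFFs, 1000 cells/well, 16 h 37C; cpds in DMSO + HCMV-luc, MOI 1 PFU/cell; 72 h 37C; OneGlo luminescence after 5 min RT; norm. to buffer vs Salinomycin 10uM.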
* marks the source's active call; other numbers are inactive results; u = inconclusive; x = not tested or not shown; + = active, no number; ! = not active in a repeat; [ ] = remark or other dose.

SMILES	Marburg entry inh	FMDV inh	LASV entry inh	SARS PLpro yeast	HCV inh	HCMV inh
COc1cccc(-c2nc(CS(=O)(=O)CC(=O)NC3CCCC3)c(C)o2)c1	u	u	4%[46.1 µM]	24%	u	-21
Cc1cccc(OCCCC(=O)Nc2ccc(Br)cc2)c1	11µM*	-20%	-4%	-8%	u	37
COc1ccc(OC)c(CNC(=O)CCCn2nc(C)c3c(C)n(-c4ccc(C)cc4)nc3c2=O)c1	x	-19%	-18%[46.1 µM]	x	x	9
O=c1c(Cl)c(N2CCCCC2)cnn1-c1nc2ccccc2[nH]1	u	u	u	-23%	-6%	-61*
CCOC(=O)C1CCN(c2cc3c(cc2NC(=O)c2ccccc2Cl)n(C)c(=O)n3C)CC1	u	-29%	2.5µM*	3%	u	10
O=C(NCc1ccccc1Cl)c1ccc2c(O)c(S(=O)(=O)c3ccccc3)c(=O)[nH]c2c1	x	-7%	16%[46.1 µM]	x	x	6
COc1ccc(Nc2nnc(-c3ccc(C)c(S(=O)(=O)N4CCN(C)CC4)c3)c3ccccc23)cc1	-3%[46.1 µM]	2%	-14%[46.1 µM]	x	x	-99*
Cc1ncc(CN2CCCC(C(=O)c3ccc(C(C)(C)C)cc3)C2)s1 (stereo not given)	x	u	x	0%	11µM*	u
CCCCNC(=O)c1nc2ccccc2nc1-c1cccc(Br)c1	x	x	x	x	x	-2
COc1ccccc1CN1CCC2(CC1)c1ccccc1[C@@H](NC(=O)c1ccco1)[C@@H]2OC	x	-3%	x	x	x	x
COc1ccc(-c2nc(SCC(=O)NC(C)CCc3ccccc3)n[nH]2)cc1 (stereo not given)	x	u	u	x	x	-89*
CCc1cc(C(=O)N2CCc3c([nH]c4ccccc34)C2c2ccc(OC)cc2F)no1 (stereo not given)	0.89µM*	14%	u	1%	u	-64*
Cc1cccc(NC(=O)CSc2nc3ccccc3nc2N2CCCCC2)c1	x	0%	x	-5%	1%	-84*
Cc1ccc(NC(=O)C2CCN(c3nnc(C)c4c(C)n(-c5ccccc5)nc34)CC2)cc1Cl	x	-9%	28%[46.1 µM]	x	x	2
COc1ccc(NC(=O)c2c(Nc3ccccc3)sc(C(=O)c3ccc(F)cc3)c2N)cc1	6.3µM*	u	13µM*	-10%	6.3µM*	-83*
CC(=O)Oc1cc(OC(C)=O)c2c(c1)OC(c1ccc(OC(C)=O)c(OC(C)=O)c1)C(OC(C)=O)C2 (stereo not given)	x	2%	x	x	x	x
Cc1cc(NS(=O)(=O)c2ccc(NC(=O)c3c(F)c(F)c(F)c(F)c3F)cc2)nc(C)n1	13%	38%	0%	2%	12%	u
O=C(NCC(c1cccs1)S(=O)(=O)c1cccs1)c1ccccc1 (stereo not given)	x	-4%	-7%[46.1 µM]	x	x	-4
CCOC(=O)c1ccc(Nc2nc(=O)c3cccnc3s2)cc1	2.1µM*	51%	-83%[14.3 µM]	3%	x	u
O=C(C1CCOCC1)N1CC(=O)N2[C@H](CO)[C@H](c3ccc(-c4ccccc4F)cc3)[C@@H]2C1	x	x	x	x	x	9
COc1ccc(S(=O)(=O)NCC2CCCN(C(=O)c3ccco3)C2)cc1 (stereo not given)	2%[46.1 µM]	66%	-1%	1%	6%	39
Cc1[nH]c2ccccc2c1C1=CCNCC1	-4%	-2%	-6%	2%	11µM*	-26
CCNC(=O)Oc1ccc(-c2csnn2)cc1	7%[46.1 µM]	32µM*	-1%	-5%	-15%	-8
O=C(CSc1cn(CCNC(=O)c2cccs2)c2ccccc12)NCc1ccccc1	-3%	-20%	x	14%	11µM*	-33
Nc1ncnc2c1ncn2[C@@H]1O[C@H](CO)C[C@H]1O	x	-7%	x	x	10µM*	-3
SMILES	Marburg entry inh	FMDV inh	LASV entry inh	SARS PLpro yeast	HCV inh	HCMV inh
COCc1c(C#N)c(NCCc2ccccc2)nc(C)c1[N+](=O)[O-]	-11%	-17%	1%	u	-9%	75
Oc1ccccc1	x	x	x	x	x	-21
O=C([C@@H]1C[C@@H](Sc2nc3ccccc3[nH]2)CN1Cc1ccc(C(F)(F)F)cc1)N1CCN(c2ccccc2F)CC1	x	-13%	x	x	x	x
COc1ccc(N2CCN(C(=O)c3ccc(CS(=O)(=O)c4ccc(Br)cc4)o3)CC2)cc1	8%[46.1 µM]	-14%	8%[46.1 µM]	-1%	15%	-84*!
COc1cc2ccccc2ccc1=NO	2%[46.1 µM]	2%	-5%[46.1 µM]	x	u	-68*
Cc1ccc(N2CCN(C(=O)c3cn(C)c4ccc(S(=O)(=O)N5CCCC5)cc4c3=O)CC2C)cc1 (stereo not given)	-20%[46.1 µM]	12%	-10%[46.1 µM]	x	x	u
Cc1cc(S(=O)(=O)C(CNC(=O)c2ccc(OC(C)C)cc2)c2cccs2)ccc1F (stereo not given)	x	u	-4%[46.1 µM]	x	x	3
CC1=C(c2ccc(C(C)C)cc2)S(=O)(=O)N=C1N1CCN(c2ccccc2F)CC1	-23%[46.1 µM]	6%	-1%[46.1 µM]	x	x	-62*
COc1ccc(NC(=O)Cn2c(=O)n(CCc3ccccc3)c(=O)c3sc4ccccc4c32)cc1	21%[46.1 µM]	36%	-4%[46.1 µM]	x	x	31
Cc1ccc(NC(=O)c2ccc3ncsc3c2)cc1S(=O)(=O)N(C)C	x	x	x	3%	x	133
COc1ccccc1CNS(=O)(=O)c1ccc2c(c1)NC(=O)C(C)C(=O)N2 (stereo not given)	u	-9%	15%[46.1 µM]	x	x	8
C=CC[C@](C)(O)c1ccccc1	-2%[14.2 µM]	x	u	x	x	x
CCOc1ccc(NC(=O)N(C2CCCCCC2)C2CCN(C(C)=O)CC2)cc1	3%	-1%	-9%	0%	-2%	-8
O=C(/C=C\c1cccs1)c1c(O)ccc2ccc(=O)oc12	-9%	-24%	u	-22%	-7%	-62*
Cc1ccc(NC2=CC(c3ccccc3F)N(c3ccc(C)cc3)C2=O)cc1 (stereo not given)	-10%[46.1 µM]	3%	1%[46.1 µM]	x	x	22
Cc1cc(C)n(C(C)CC(=O)Nc2ccc(C)c(F)c2)n1 (stereo not given)	x	-14%	-17%[46.1 µM]	x	x	-18
O=C(NCC1(N2CCOCC2)CCCC1)c1cnn(-c2nccc(-c3ccco3)n2)c1C1CC1	x	-21%	x	x	x	x
COC(=O)C1=C(C)N(Cc2ccc(C(F)(F)F)cc2)C(=NCc2ccc3c(c2)OCO3)NC1c1ccccc1 (stereo not given)	x	x	x	x	x	-100*
CSc1nccc(Oc2cccc(C#N)c2)n1	0%	-24%	9%	-7%	2%	-61*
FC(F)(F)c1cccc(NC(=S)Nc2cccc(NC(=S)Nc3cccc(C(F)(F)F)c3)n2)c1	u	-21%	u	0%	10µM*	u
